For one experiment, the system named is Staphylococcus aureus. The note with it: Concentration 32 ug.mL-1;; ASSAY_TEST Inhibition of Bacterial Growth; detection method Absorption (OD600); MEDIA CAMHB; plate type 384well; NBS; CORNING #3640; time 18 hr.
The subject of another experiment is Escherichia coli. Conditions: Concentration 32 ug.mL-1;; ASSAY_TEST Inhibition of Bacterial Growth; detection method Absorption (OD600); MEDIA CAMHB; plate type 384well; NBS; CORNING #3640; time 18 hr.

Each structure is given as a SMILES string. Potency and affinity values are given separately.

Regarding `COc1cc(-c2nnc3c(=O)n(Cc4ccc(Cl)cc4)ccn23)cc(OC)c1OC`, the Inhibition (commonly the relative decrease from the control value, in per cent) in the experiment with Staphylococcus aureus was 11.84%; in the experiment on Escherichia coli it was -0.28%.
The like results for `CCOc1ccccc1NC(=O)Cn1nc2c3cc(-c4ccc(Cl)cc4)nn3ccn2c1=O` were, in that order, 6.48% and 1.3%.
On the same counts, the results for `Cc1ccc(Cn2c(=O)c3ccc(C(=O)NC4CCCC4)cc3n3c(=O)n(CC#N)nc23)cc1` are 2.21% and 1.56%.
Regarding `COc1cccc(-n2ccn3c(SCc4cc(C)ccc4C)nnc3c2=O)c1`, the Inhibition is 11.56% in the experiment on Staphylococcus aureus and -0.49% in the experiment with Escherichia coli.
The like results for `COc1ccc(-c2cc3c4nnc(SCC(=O)Nc5cc(F)ccc5C)n4ccn3n2)cc1` were, in that order, -23.41% and -20.36%.
In the case of `CC(C)Sc1ccc2nn(CC(=O)Nc3ccc(Br)cc3F)c(=O)n2n1`, the Inhibition with Staphylococcus aureus is reported as -2.61%; with Escherichia coli, 3.45%.
Regarding `Cc1ccc(-c2cc3c4nnc(CCC(=O)N5CCN(c6ccccc6F)CC5)n4ccn3n2)cc1C`, the Inhibition in the experiment with Staphylococcus aureus was -1.08%; with Escherichia coli, -5.39%.
Turning to `Cc1cccc(-c2nc(CSc3nc4ccccc4n4c(C)nnc34)c(C)o2)c1`, the Inhibition is 9.9% with Staphylococcus aureus and 1.23% in the experiment with Escherichia coli.
Consider `CCCn1c(=O)c2ccc(C(=O)NC3CCCCC3)cc2n2c(=O)n(CC#N)nc12`, for which the Inhibition with Staphylococcus aureus is reported as 0.58%; in the experiment with Escherichia coli, 2.29%.
The like results for `CCOC(=O)c1ccc(NC(=O)Cn2nc3c(SC4CCCCC4)nccn3c2=O)cc1` were, in that order, 5.44% and -5.89%.
With `COc1cccc(Cn2nc3n(CCC(=O)NC4CCCCC4)c(=O)c4ccccc4n3c2=O)c1`, the Inhibition with Staphylococcus aureus is reported as 6.84%; in the experiment on Escherichia coli, -3.05%.
As to `Cc1nnc2c(S(=O)(=O)N(Cc3ccccc3F)c3cc(F)cc(F)c3)cccn12`, the Inhibition is on record as -8.28% with Staphylococcus aureus and 2.33% in the experiment on Escherichia coli.
The like results for `CCOC(=O)C1CCN(c2nc3ccccc3n3c(=O)n(CC(=O)Nc4ccccc4F)nc23)CC1` were, in that order, 2.72% and -5.37%.
Take `O=C(Cn1nc2c(Oc3ccccc3)nccn2c1=O)Nc1ccc(Cl)cc1`: the values for the Inhibition in the experiment with Staphylococcus aureus and in the experiment with Escherichia coli were 8.53% and -4.75%, respectively.
On the same counts, the results for `CCCCc1ccc(NC(=O)CSc2nc3ccccc3n3c(CC)nnc23)cc1` are 10.38% and -2.23%.
